Out of some 420,000 compounds screened, about 64,000 (15%) were called active. Not shown: some 27% with an inconclusive outcome. The list is a sample of the results. Unmarked numbers belong to inactive results. Calls come from the whole dose curve; as a rule, active = well fitted inhibition curve with a large enough effect; inconclusive = small, poorly fitted or top-dose-only effect; inactive = flat fitted curve, though single readings scatter.
Experiment: qHTS for Inhibitors of human tyrosyl-DNA phosphodiesterase 1 (TDP1): qHTS in cells in absence of CPT; note: nearly all actives have a fitted effect of over 55% in size
Details: DT40 Tdp1-/- hTDP1 cells, no CPT, ATP luminescence, 48 h; activity change, negative = growth inhibition: at 46.2 µM (top of the series)
Procedure, shortened: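 Readout: luminescence from CellTiter-Glo after 30 min in the dark at RT. Cells: DT40 Tdp1-/- with stable hTDP1, 400/well. Exposure: compounds alone, ≥48 hr, 37 °C.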
% is set by controls: 0 for no effect and ±100 for the full control effect; potency is the fitted concentration of half-maximal effect.

SMILES | activity change, negative = growth inhibition [%] | Potency
COc1cccc2c1C(=O)c1c(O)c3c(c(O)c1C2=O)CC(O)(C(C)=NNC(=O)c1ccc(Cl)c(Cl)c1)CC3OC1CC(N)C(O)C(C)O1 (stereo not drawn) | – | 0.164 µM (active)
CC(NC(=O)c1cc(=O)[nH]c2ccccc12)c1ccc(F)cc1F (stereo not drawn) | -17.3 | –
COc1cc(C(=O)NNC(=O)CN2C(=O)NC3(CCCC3)C2=O)cc(OC)c1OC | 4.78 | –
CCOC(=O)C1=C(c2ccccc2)NC(=O)NC1c1cc(OC)c(OC)cc1OC (stereo not drawn) | -9.62 | –
CC(C)CC(N=C1NC(C)(C)Cc2ccccc21)C(=O)O (stereo not drawn) | 0.347 | –
CC(=O)c1ccc(NC(=O)Cn2c(=O)oc3ccccc32)cc1 | -10.3 | –
CC(=O)c1cnn(-c2cc(Oc3ccc(F)cc3)ncn2)c1C | -13.4 | –
O=S(=O)(c1ccc(Br)cc1)c1nnn2c1nc(NC1CCCCCC1)c1sccc12 | -5.37 | –
CCOC(=O)c1sc(=NC(=O)c2ccc(Br)cc2)n(C)c1C | 8.68 | –
CCOc1ccc(CNC(=O)c2cc(=O)[nH]c3ccc(S(=O)(=O)N4CCCCC4)cc23)cc1 | -0.677 | –
CN(C)C(CNC(=O)c1ccc(OCc2cn3ccccc3n2)cc1)c1ccco1 (stereo not drawn) | -1.5 | –
COc1ccccc1NC(=O)C1=C(C)Nc2ncnn2C1c1sccc1C (stereo not drawn) | -1.49 | –
COC(=O)c1onc(-c2c(OC)cc(OC)cc2OC)c1C(=O)OC | -7.15 | –
CCOC(=O)c1ccc2c(c1)nc(SCC(=O)NC(C)C)n2CC | -1.77 | –
Cc1ccc(-c2cc(C(=O)Oc3ccccc3Cl)no2)cc1C | -1.58 | –
CCNC(=O)NNC(=O)C1CC(c2cccs2)=NO1 (stereo not drawn) | 1.39 | –
COc1ccc(N2CCN(S(=O)(=O)c3cc(Br)cnc3N)CC2)cc1 | -2.17 | –
O=C(N/C(=C\c1ccc([N+](=O)[O-])cc1)C(=O)N1CCCCC1)c1ccco1 | -17.8 | –
O=C(Cc1ccccc1)NNS(=O)(=O)c1ccc([N+](=O)[O-])cc1 | -20.9 | –
O=C(CCN1C(=O)c2ccncc2C1=O)Nc1ccc2c(c1)OCCO2 | -12.2 | –
O=S(=O)(NCCc1csc(-c2ccccc2)n1)c1cccnc1 | -6.09 | –
CC(C)[C@H](NC(=O)OCc1ccccc1)C(=O)OCc1ccccc1 | -26.4 | –
Cn1c(N)c(C(=O)COC(=O)/C=C/c2cccc(C(F)(F)F)c2)c(=O)n(C)c1=O | -25.4 | –
CN(C(=O)CCNC(=O)Cn1ccc2ccccc2c1=O)c1ccc(Br)cc1 | 3.44 | –
S=C(NCC1COc2ccccc2O1)Nc1ccc(Br)cc1 (stereo not drawn) | – | 23.1 µM (active)

SMILES | activity change, negative = growth inhibition [%] | Potency
CCOc1ccc(C(C(=O)NCCOC)N(CCOC)C(=O)CCC(=O)Nc2ccccn2)cc1 (stereo not drawn) | -22.5 | –
O=S(=O)(NCCc1ccccc1)c1ccccc1 | -22.6 | –
O=C(C1CCN(C2CCN(Cc3ccc4cc(F)ccc4n3)CC2)CC1)N1CCCC1 | -18.6 | –
C#Cc1ccc([C@@H]2C=C(C(=O)O)O[C@H](OCCCCO)C2)cc1 | -15.9 | –
Cc1nnsc1C(=O)Nc1cccc(Cl)c1C | -1.62 | –
CC(C)c1ccc(/C=C/C(=O)NCCCN2CCOCC2)cc1 | – | 20.6 µM (active)
Cc1ccc(Cn2c(CCCNC(=O)C3CCCCC3)nc3ccccc32)cc1 | – | 20.6 µM (active)
Fc1cccc(/C=N\N=C/c2cccc(F)c2)c1 | -7.48 | –
Cc1cccc(CNS(=O)(=O)c2ccc(-c3cnc(C4CC4)o3)cc2)c1 | – | 16.4 µM (active)
c1ccc2nc(C3=NCCN3)cnc2c1 | -5.64 | –
CCOC(=O)c1cnc(-n2nc(C)cc2C)nc1-n1nc(C)cc1C | -15.7 | –
CN(C)c1ccc(-n2cccc2/C=N/n2cnnc2)cc1 | -5.16 | –
Cc1cccc(OCC(O)Cn2c(N3CCCCC3)nc3c2c(=O)[nH]c(=O)n3C)c1 (stereo not drawn) | – | 23.1 µM (active)
CCCCC(=O)N1CC2(C)CN(C(=O)CCCC)CC(C)(C1)C2=O | -2.18 | –
COc1cccc(CNS(=O)(=O)c2csc(C(N)=O)c2)c1 | 1.51 | –
COC(=O)c1ccc(NC(=O)CSc2nnc(C3CC3)n2C)cc1 | -18.5 | –
Cc1cc(=O)oc(C)c1C(=O)NCCN(C)Cc1ccccc1 | 0.281 | –
CCC1CN(CCNC(=O)c2cccc(C)n2)Cc2cc(OC)ccc2O1 (stereo not drawn) | -22.3 | –
CCOC(=O)CCNC(=O)N1CCCC(C(=O)c2ccccc2SC)C1 (stereo not drawn) | -6.94 | –
COc1ccc(S(=O)(=O)NCC(=O)NC2CC2)cc1OC | 25.6 | –
COC(=O)c1sccc1NC(=S)Nc1ccc(C)cc1 | -12.6 | –
CCC1(CC)NC(=O)N(Cc2nc3ccccc3s2)C1=O | 0.207 | –
CCOc1ccc2[nH]c(=O)c(CN(Cc3nnnn3CCc3ccccc3)CC3CCCO3)cc2c1 (stereo not drawn) | – | 14.6 µM (active)
Cc1ccc(Nc2c(O)nc[nH]c2=O)cc1C | -1.29 | –
Cc1ccc([C@H]2N[C@]3(CCCN(CC4CCCCC4)C3=O)[C@H]3C(=O)N(Cc4ccccc4)C(=O)[C@@H]23)cc1 | – | 23.1 µM (active)

SMILES | activity change, negative = growth inhibition [%] | Potency
Cc1ccc(-c2nc3ccccc3[nH]c2=O)cc1 | 8.47 | –
Cc1cccc(C)c1NC(=O)CN1C(=O)C(C)Oc2ccccc21 (stereo not drawn) | 5.36 | –
COc1cccc(NC(=O)CN(C)CC(=O)Nc2ccc3c(c2)CCC3)c1 | -4 | –
N#Cc1ccc(-c2ccc(F)cc2)nc1Sc1ccccc1 | -5.02 | –
Cc1ccc2[nH]c(=O)c(CC=C(Cl)Cl)c(C)c2c1 | -2.49 | –
CC(C)c1ccc(NS(=O)(=O)c2ccc3[nH]cc(C(=O)NC4CCCC4)c(=O)c3c2)cc1 | -18 | –
COc1cc(Br)cc(/C=N/c2ncn[nH]2)c1O | 14.3 | –
Cc1cccc(C(=O)Nc2ccc(S(=O)(=O)N3CCCCC3c3cccnc3)cc2)c1 (stereo not drawn) | – | 18.4 µM (active)
Cc1cccc(NC(=O)c2cc(S(=O)(=O)N3CCC4(CC3)OCCO4)ccc2F)c1 | -12.9 | –
CC1(C)C2CCC1(CS(=O)(=O)NCCc1c[nH]c3ccccc13)C(=O)C2 (stereo not drawn) | -19.2 | –
O=C(NCc1ccncc1)c1cccc(NS(=O)(=O)c2ccc(F)c(F)c2)c1 | -8.99 | –
Nc1c(N(CCCO)C(=O)C2CCCC2)c(=O)[nH]c(=O)n1Cc1ccccc1 | 13.1 | –
COc1ccccc1CC(=O)NCCc1c[nH]c2ccccc12 | -9.13 | –
COc1ccc(-c2sc3ccc(OC)cc3c2C#Cc2ccccn2)cc1 | – | 18.4 µM (active)
CC(=O)NCC(=O)N1CCC(n2nccc2NC(=O)CCCc2ccccc2)CC1 | -7.46 | –
O=C(O)Cc1ccc(NC(=O)C2CCCCC2C(=O)O)cc1 (stereo not drawn) | -3.53 | –
COc1ccc(Nc2ccc([N+](=O)[O-])cn2)cn1 | -0.0035 | –
CCOc1ccc(C(=O)Nc2ccc3nc4c(c(Nc5ccccc5OC)c3c2)CCCC4)cc1 | – | 4.61 µM (active)
OC(c1nc2ccccc2[nH]1)C(O)C(O)C(O)c1nc2ccccc2[nH]1 (stereo not drawn) | 0.49 | –
CN1c2ccc(C=O)c3c(C=O)ccc(c23)N(C)C1(C)C | – | 7.31 µM (active)
CCN(CC)CCN(C)C(c1ccnc2ccccc12)c1nnnn1-c1ccc2c(c1)OCCO2 (stereo not drawn) | – | 18.4 µM (active)
Cc1ccc(S(=O)(=O)N2CCN=C2SCc2c(F)cccc2Cl)cc1 | – | 11.6 µM (active)
CCOC(=O)c1ccccc1NC(=O)CSc1nc2c(sc(=S)n2CC)c(=O)[nH]1 | 16.5 | –
